High-throughput results deposited in PubChem by The Scripps Research Institute Molecular Screening Center.
HTR2A ag = mouse Htr2a agonists via beta-arrestin recruitment, primary screen, cell-based, luminescence | 5-hydroxytryptamine receptor 2A (Mus musculus), P35363 | CHO-K1 mHTR2A beta-arrestin complementation; percent of 30 µM serotonin response | activation, % at 7.6 µM | 360,000 compounds, 0.66% hits | AID 624169, 2012;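 active = activation above a run cutoff, the mean activation of all tested compounds plus 3 SD, cut at about 14% in these data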
MOR-DOR ag = agonists of OPRM1-OPRD1 heterodimerization, primary screen, cell-based, luminescence | Mu-type opioid receptor (Homo sapiens) + Delta-type opioid receptor (Homo sapiens), … | cells | activation, % at 9.3 µM | 340,000 compounds, 0.3% hits | AID 504326, 2011; in the data active = activation above about 18%
HTR5A inv ag = HTR5A inverse agonists in luminescence cell assay, primary screen, counter-screen for OPRM1-OPRD1 heterodimer inverse agonist project, full-deck HTS | 5-hydroxytryptamine receptor 5A (Homo sapiens), P47898 | HTR5A cell line, inverse agonism | inhibition, % at 9.3 µM | 340,000 compounds, 0.083% hits | AID 504634, 2011; in the data active = inhibition mostly above about 23%, no sharp cut-off; inactive = mostly below about 18%
Target sequence (P47898 whole entry, looked up): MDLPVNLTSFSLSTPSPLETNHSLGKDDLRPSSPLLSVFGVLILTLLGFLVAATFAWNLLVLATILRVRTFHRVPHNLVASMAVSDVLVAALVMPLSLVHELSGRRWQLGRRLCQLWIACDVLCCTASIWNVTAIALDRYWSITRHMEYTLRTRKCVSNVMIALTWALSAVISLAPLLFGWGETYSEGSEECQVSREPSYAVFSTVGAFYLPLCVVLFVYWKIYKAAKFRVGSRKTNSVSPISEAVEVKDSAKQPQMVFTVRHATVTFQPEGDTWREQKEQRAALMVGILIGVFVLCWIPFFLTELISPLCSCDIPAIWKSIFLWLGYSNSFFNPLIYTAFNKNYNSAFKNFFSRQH
HTR5A ag ctr = HTR5A agonists in luminescence cell assay, primary screen, counter-screen for OPRM1-OPRD1 heterodimer agonist project, full-deck HTS; 5-hydroxytryptamine receptor 5A (Homo sapiens), P47898; cell-based; activation, % at 9.3 µM; 340,000 compounds, 0.61% hits; AID 504692, 2011; in the data active = activation mostly above about 9.5%, no sharp cut-off; inactive = mostly below about 7.6%
OPRM1-OPRD1 inv = inverse agonists of MOR-DOR heterodimerization, primary screen, cell-based, luminescence; cell-based MOR-DOR heterodimer luminescence, inverse agonism; 340,000 compounds, 0.21% hits; Mu-type opioid receptor (Homo sapiens) + Delta-type opioid receptor (Homo sapiens), …; inhibition, % at 9.3 µM; in the data active = inhibition above about 22%, passing the limit was not always enough
MOR ag counter = OPRM1 agonists via beta-arrestin recruitment, confirmation, counter-screen for mouse HTR2A agonist project, cell-based, luminescence, single concentration. shares compounds with HTR2A ag. U2OS OPRM1 beta-arrestin PathHunter; DMSO 0%, DAMGO 9.3 µM 100%. activation, % at 9.3 µM. 2,300 compounds, 5.3% hits. AID 624380, 2012;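 active = mean activation above the mean of DMSO-only wells plus 3 SD, cut at about 0.5% in these data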
m5-HT2A ag conf = mouse HTR2A agonists, beta-arrestin recruitment, confirmation, cell-based, luminescence, CHO-K1 PathHunter, triplicate; shares compounds with HTR2A ag; DMSO 0%, 30 µM serotonin 100%; activation, % at 7.6 µM; 2,300 compounds, 19% hits; AID 624381, 2012;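 active = mean activation across triplicates above the hit threshold derived in the original primary screen, cut at about 15% in these data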
Large screens that a line does not name were inactive (follow-up assays come after a bar, where shown). Rows were chosen to be rich in hits. Some 1.6% of all compounds tested hit in one or more screens of this group.

CCOC(=O)C1=NOC2COC3(CCN(c4ncccn4)CC3)OCC12 (stereo not drawn)	HTR2A ag 15 | MOR ag counter 0.6 | m5-HT2A ag conf inactive
Cc1cc(C)cc(-n2c(C)cc(/C=C3\C(=N)N4N=C(CC(C)C)SC4=NC3=O)c2C)c1	HTR2A ag 18 | MOR ag counter inactive | m5-HT2A ag conf inactive
CCOC(=O)c1ccc(NC(=O)CSc2nnc(-c3cccs3)n2CC)cc1	none
CC(C)Oc1ccc(S(=O)(=O)N2CCOCC2)cc1NC(=O)CC1OC(=O)c2ccccc21 (stereo not drawn)	HTR2A ag 16 | MOR ag counter inactive | m5-HT2A ag conf inactive
CC(C)COc1ccc(-c2nnc(-c3ccco3)o2)cc1	none
CN1CCc2cccc3c2[C@@H]1Cc1ccc(O)c(O)c1-3	HTR2A ag 37.8 | MOR ag counter inactive | m5-HT2A ag conf 97.3
CCCCCC1C(=O)C[C@@H]2CCN3C(=O)CCC[C@H]1[C@H]23 (stereo partly drawn)	HTR2A ag 17 | MOR ag counter inactive | m5-HT2A ag conf inactive
C[C@H](CO)N1C[C@H](C)[C@@H](CN(C)Cc2ccncc2)OCCCC[C@H](C)Oc2ccc(NC(=O)CCCN(C)C)cc2C1=O	none (no result: MOR-DOR ag, HTR5A inv ag, HTR5A ag ctr, OPRM1-OPRD1 inv)
C[C@H](CO)N1C[C@H](C)[C@H](CN(C)S(=O)(=O)c2cccc(F)c2)Oc2ncc(-c3cccc(C(=O)N(C)C)c3)cc2C1=O	none (no result: MOR-DOR ag, HTR5A inv ag, HTR5A ag ctr, OPRM1-OPRD1 inv)
CCOc1ccc(NC(=O)c2ccc(NC(=S)NC3CC3)cc2)cc1	none
O=C(CN(c1ccc(F)cc1)S(=O)(=O)c1ccc2c(c1)OCCO2)N1CCOCC1	HTR2A ag 25.4 | MOR ag counter inactive | m5-HT2A ag conf inactive
O=C(O)c1cccc(CN2C(=O)c3ccccc3C2=O)c1	none
CC(C)(CC(=O)O)CC(=O)NCc1c(Cl)cccc1Sc1ccc(Cl)cc1	HTR2A ag 15.5 (no result: MOR-DOR ag, HTR5A inv ag, HTR5A ag ctr, OPRM1-OPRD1 inv) | MOR ag counter inactive | m5-HT2A ag conf inactive
O=C(NCc1ccc(Cl)nc1)c1ccc2nc([C@@H]3O[C@H](CO)[C@H](O)[C@H](O)[C@H]3O)[nH]c2c1	none (no result: MOR-DOR ag, HTR5A inv ag, HTR5A ag ctr, OPRM1-OPRD1 inv)
C=C1C(=O)OC2C1C(OC(=O)C(C)=CC)CC(=C)C1C(O)C3OC3(C)C21O (stereo not drawn)	HTR2A ag 16 | MOR ag counter inactive | m5-HT2A ag conf inactive
COc1cccc(NC(=S)NC(Cc2ccccc2)c2ccccc2)c1 (stereo not drawn)	none (no result: MOR-DOR ag, HTR5A inv ag, HTR5A ag ctr, OPRM1-OPRD1 inv)
O=[N+]([O-])c1cc2ncccc2c2ncccc12	HTR2A ag 14.6 (no result: MOR-DOR ag, HTR5A inv ag, HTR5A ag ctr, OPRM1-OPRD1 inv) | MOR ag counter inactive | m5-HT2A ag conf inactive
O=C(O)/C=C\C(=O)Nc1ccc(Oc2ccccc2)cc1	none
Cc1cccc(N2CCN(c3ccc(N4C(=O)CCCC4=O)cc3[N+](=O)[O-])CC2C)c1 (stereo not drawn)	HTR2A ag 15 | MOR ag counter inactive | m5-HT2A ag conf inactive
CCOP(=O)(OCC)C(Nc1ccc(OC)cc1)c1ccco1 (stereo not drawn)	HTR2A ag 18.8 | MOR ag counter inactive | m5-HT2A ag conf inactive
Cc1nn(C)c(Cl)c1CN1CCN(C2CCCC2)C(CCO)C1 (stereo not drawn)	HTR2A ag 24 | MOR ag counter inactive | m5-HT2A ag conf inactive
COc1ccc(C(=O)NCCc2c[nH]c3ccc(OC)cc23)cc1	none
COc1ccc(OC)c(CN2CCN(C(=O)c3ccco3)CC2)c1	HTR2A ag 16.4 | MOR ag counter 1.2 | m5-HT2A ag conf 33.8
Cc1cscc1-c1ccc(C(=O)Nc2c(C)cccc2C)o1	none (no result: MOR-DOR ag, HTR5A inv ag, HTR5A ag ctr, OPRM1-OPRD1 inv)
